Assay results taken from the supplement of paper PMC10849652.
Targets with a hit are over-represented here; the source holds about 7,900 in all. About 0.6% of all pairs of compound and target were hits.

Tests used:
Test in all cases: log2 fold change, soluble protein after heating vs DMSO (PISA); higher = thermal stabilisation; K562 cells, 10 uM, 30 min; active = over 0.2 and 3.5 SD of the protein, either way, in both replicates (recomputed)
[1] = compound: COC1=CC=C(C=C1)CN2C=CC3=C2C=C(C=C3)C(=O)NO
Method in brief: (§1)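 K562 cells at 2×10^6 cells/mL were treated with 10 μM compound for 30 min. Aliquots were heated for 3 min across 48°C-58°C, pooled, and extracted in PBS with 0.5% NP-40 at 4°C; soluble protein was the supernatant after 21,000xg for 90 min. Soluble protein was quantified by TMTpro 16plex LC-MS/MS with channel sums equalised, and reported as log2 fold change in thermal stability against DMSO controls, with values from duplicates.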

filanesib = compound: CON(C)C(=O)N1N=C(c2cc(F)ccc2F)S[C@@]1(CCCN)c1ccccc1 [filanesib]
Method in brief: as §1

zotarolimus = compound: CO[C@H]1C[C@@H]2CC[C@@H](C)[C@@](O)(O2)C(=O)C(=O)N2CCCC[C@H]2C(=O)O[C@H]([C@H](C)C[C@@H]2CC[C@H](n3cnnn3)[C@H](OC)C2)CC(=O)[C@H](C)/C=C(\C)[C@@H](O)[C@@H](OC)C(=O)[C@H](C)C[C@H](C)/C=C/C=C/C=C/1C [zotarolimus]
Method in brief: as §1

idasanutlin = compound: COc1cc(C(=O)O)ccc1NC(=O)[C@@H]1N[C@@H](CC(C)(C)C)[C@](C#N)(c2ccc(Cl)cc2F)[C@H]1c1cccc(Cl)c1F [idasanutlin]
Method in brief: as §1

alisertib = compound: COc1cc(Nc2ncc3c(n2)-c2ccc(Cl)cc2C(c2c(F)cccc2OC)=NC3)ccc1C(=O)O [alisertib]
Method in brief: as §1

[2] = compound: COc1cc2nc(-c3cc(F)ccc3O)nc(N[C@@H]3CNC[C@H]3C(C)(C)O)c2cc1OC
Method in brief: as §1

gefitinib = compound: COc1cc2ncnc(Nc3ccc(F)c(Cl)c3)c2cc1OCCCN1CCOCC1 [gefitinib]
Method in brief: as §1

[3] = compound: COc1cccc2cc(-c3nc([C@H]4CC[C@H](C(=O)O)CC4)n4ncnc(N)c34)[nH]c12
Method in brief: as §1

lapatinib = compound: CS(=O)(=O)CCNCc1ccc(-c2ccc3ncnc(Nc4ccc(OCc5cccc(F)c5)c(Cl)c4)c3c2)o1 [lapatinib]
Method in brief: as §1

pictilisib = compound: CS(=O)(=O)N1CCN(Cc2cc3nc(-c4cccc5[nH]ncc45)nc(N4CCOCC4)c3s2)CC1 [pictilisib]
Method in brief: as §1

Measured: log2 fold change

NUP107 (UniProt P57740)
inactive: [1] -0.005 | filanesib 0.233 | zotarolimus 0.032 | idasanutlin 0.026 | alisertib 0.007 | [2] -0.116 | gefitinib -0.073 | [3] -0.04 | lapatinib 0.137 | pictilisib -0.13

NUMA1 (UniProt Q14980)
Chain of UniProt Q14980 (Q14980 whole entry, looked up): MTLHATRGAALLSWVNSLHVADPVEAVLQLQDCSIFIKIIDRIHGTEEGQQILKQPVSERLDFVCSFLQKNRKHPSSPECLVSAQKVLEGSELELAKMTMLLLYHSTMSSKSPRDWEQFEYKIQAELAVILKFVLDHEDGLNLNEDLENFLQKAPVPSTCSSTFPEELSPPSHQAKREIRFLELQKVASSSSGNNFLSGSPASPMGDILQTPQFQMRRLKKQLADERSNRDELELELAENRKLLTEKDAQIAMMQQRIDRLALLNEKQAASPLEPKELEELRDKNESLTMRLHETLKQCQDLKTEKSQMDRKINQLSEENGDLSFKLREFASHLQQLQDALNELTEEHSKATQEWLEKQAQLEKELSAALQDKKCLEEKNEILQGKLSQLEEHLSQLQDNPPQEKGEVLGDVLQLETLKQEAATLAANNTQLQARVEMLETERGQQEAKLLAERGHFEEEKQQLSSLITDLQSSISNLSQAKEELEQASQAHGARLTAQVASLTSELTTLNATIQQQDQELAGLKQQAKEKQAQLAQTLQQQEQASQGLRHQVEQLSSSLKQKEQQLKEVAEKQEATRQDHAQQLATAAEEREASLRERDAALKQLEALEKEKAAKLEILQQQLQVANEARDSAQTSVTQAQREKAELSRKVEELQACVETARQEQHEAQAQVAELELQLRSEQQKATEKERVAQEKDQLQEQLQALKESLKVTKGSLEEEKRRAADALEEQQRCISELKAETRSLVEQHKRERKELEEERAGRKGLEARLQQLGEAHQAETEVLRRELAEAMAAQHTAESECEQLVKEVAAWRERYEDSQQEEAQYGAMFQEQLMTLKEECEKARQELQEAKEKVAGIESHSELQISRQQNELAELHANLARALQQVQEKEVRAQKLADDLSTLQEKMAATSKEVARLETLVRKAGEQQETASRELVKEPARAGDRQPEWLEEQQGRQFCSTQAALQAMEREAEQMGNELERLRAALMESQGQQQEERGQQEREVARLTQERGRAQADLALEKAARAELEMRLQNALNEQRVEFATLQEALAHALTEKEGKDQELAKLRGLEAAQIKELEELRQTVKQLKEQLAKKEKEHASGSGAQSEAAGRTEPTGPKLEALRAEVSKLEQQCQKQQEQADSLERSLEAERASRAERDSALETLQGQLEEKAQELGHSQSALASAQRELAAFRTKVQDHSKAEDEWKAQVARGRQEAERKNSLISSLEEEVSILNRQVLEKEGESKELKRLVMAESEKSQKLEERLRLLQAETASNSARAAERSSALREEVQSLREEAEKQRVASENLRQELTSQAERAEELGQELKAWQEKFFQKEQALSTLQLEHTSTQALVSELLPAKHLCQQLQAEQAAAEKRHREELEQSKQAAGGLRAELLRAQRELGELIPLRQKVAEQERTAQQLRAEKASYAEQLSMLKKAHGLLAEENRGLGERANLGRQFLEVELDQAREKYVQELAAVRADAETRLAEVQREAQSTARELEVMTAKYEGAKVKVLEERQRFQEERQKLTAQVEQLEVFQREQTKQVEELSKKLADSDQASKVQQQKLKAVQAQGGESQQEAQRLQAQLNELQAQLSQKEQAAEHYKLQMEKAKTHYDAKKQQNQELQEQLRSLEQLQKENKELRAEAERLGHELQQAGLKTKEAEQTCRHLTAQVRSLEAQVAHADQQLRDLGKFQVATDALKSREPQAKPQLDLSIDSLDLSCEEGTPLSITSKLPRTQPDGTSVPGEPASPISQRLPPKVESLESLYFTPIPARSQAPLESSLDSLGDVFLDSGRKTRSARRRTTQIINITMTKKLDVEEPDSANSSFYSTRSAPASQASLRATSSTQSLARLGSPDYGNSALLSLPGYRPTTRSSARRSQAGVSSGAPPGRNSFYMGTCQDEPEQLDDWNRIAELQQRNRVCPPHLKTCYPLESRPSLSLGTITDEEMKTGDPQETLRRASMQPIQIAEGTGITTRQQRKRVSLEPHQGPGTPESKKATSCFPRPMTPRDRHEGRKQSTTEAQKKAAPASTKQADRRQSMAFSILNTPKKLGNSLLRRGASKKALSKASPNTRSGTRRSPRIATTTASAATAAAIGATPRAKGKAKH
inactive: [1] 0.002 | filanesib 0.266 | zotarolimus 0.13 | idasanutlin 0.07 | alisertib -0.088 | [2] -0.223 | gefitinib -0.001 | [3] -0.247 | lapatinib 0.062 | pictilisib 0.021

OSTC (UniProt Q9NRP0)
Chain of UniProt Q9NRP0 (Q9NRP0 whole entry, looked up): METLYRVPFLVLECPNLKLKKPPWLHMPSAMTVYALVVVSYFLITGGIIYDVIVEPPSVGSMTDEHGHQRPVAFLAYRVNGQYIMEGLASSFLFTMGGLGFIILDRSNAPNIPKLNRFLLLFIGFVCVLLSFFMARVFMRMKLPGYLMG
inactive: [1] -0.05 | filanesib -0.171 | zotarolimus -0.105 | idasanutlin -0.041 | alisertib -0.101 | [2] -0.184 | gefitinib 0.018 | [3] 0.026 | lapatinib -0.041 | pictilisib 0.162

MYH16 (UniProt Q9H6N6)
active: [1] 0.886
inactive: filanesib -0.263 | zotarolimus -0.118 | idasanutlin -0.066 | alisertib 0.163 | [2] -0.052 | gefitinib -0.03 | [3] -0.031 | lapatinib 0.204 | pictilisib -0.448

NOSIP (UniProt Q9Y314)
inactive: [1] -0.069 | filanesib 0.143 | zotarolimus -0.018 | idasanutlin 0.029 | alisertib 0.166 | [2] 0.174 | gefitinib 0.156 | [3] -0.053 | lapatinib -0.046 | pictilisib -0.067

NT5DC1 (UniProt Q5TFE4)
inactive: [1] 0.016 | filanesib -0.067 | zotarolimus 0.019 | idasanutlin -0.122 | alisertib -0.015 | [2] 0.04 | gefitinib 0.018 | [3] 0.02 | lapatinib 0.074 | pictilisib 0.097

MRPS22 (UniProt P82650)
inactive: [1] 0.041 | filanesib 0.05 | zotarolimus 0.071 | alisertib 0.015 | [2] 0.019 | gefitinib -0.017 | [3] -0.019 | lapatinib 0.038 | pictilisib -0.03
active: idasanutlin -0.301

NUP160 (UniProt Q12769)
Chain of UniProt Q12769 (Q12769 whole entry, looked up): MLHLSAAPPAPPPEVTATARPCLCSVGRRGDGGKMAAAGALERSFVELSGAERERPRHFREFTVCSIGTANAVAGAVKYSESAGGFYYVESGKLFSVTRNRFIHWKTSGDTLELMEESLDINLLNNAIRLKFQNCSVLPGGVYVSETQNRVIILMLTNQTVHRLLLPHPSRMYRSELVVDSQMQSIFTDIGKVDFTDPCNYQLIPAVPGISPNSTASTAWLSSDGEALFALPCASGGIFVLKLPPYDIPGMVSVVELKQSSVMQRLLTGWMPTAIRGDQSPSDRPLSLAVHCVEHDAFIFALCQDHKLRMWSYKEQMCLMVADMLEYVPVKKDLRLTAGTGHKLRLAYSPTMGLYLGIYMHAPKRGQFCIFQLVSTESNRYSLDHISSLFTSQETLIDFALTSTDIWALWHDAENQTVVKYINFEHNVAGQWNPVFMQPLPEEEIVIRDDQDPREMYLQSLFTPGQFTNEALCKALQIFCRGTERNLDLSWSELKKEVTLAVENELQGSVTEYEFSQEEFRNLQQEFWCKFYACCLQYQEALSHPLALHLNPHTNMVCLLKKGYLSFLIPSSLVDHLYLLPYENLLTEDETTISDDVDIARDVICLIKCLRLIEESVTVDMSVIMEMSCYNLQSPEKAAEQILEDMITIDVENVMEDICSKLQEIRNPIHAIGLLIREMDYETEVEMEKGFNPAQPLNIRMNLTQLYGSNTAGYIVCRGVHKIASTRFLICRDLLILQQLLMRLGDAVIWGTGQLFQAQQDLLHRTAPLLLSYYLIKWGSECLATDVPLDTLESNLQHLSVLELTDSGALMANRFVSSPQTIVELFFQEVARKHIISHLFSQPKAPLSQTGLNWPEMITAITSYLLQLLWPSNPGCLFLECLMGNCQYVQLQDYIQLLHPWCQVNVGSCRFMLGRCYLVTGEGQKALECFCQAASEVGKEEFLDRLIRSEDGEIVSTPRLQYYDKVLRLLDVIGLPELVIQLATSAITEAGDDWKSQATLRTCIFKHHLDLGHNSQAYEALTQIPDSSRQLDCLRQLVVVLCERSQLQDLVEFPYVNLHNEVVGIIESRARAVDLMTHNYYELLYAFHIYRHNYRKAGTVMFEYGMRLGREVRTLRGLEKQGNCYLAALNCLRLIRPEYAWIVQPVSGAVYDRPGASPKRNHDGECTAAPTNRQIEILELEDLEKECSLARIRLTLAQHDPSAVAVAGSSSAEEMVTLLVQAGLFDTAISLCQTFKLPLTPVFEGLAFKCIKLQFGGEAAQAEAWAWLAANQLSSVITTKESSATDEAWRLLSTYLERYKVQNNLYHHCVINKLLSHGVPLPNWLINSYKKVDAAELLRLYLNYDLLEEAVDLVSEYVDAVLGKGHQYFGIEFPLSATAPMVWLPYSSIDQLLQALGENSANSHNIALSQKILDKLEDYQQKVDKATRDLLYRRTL
inactive: [1] -0.043 | filanesib -0.003 | zotarolimus 0.017 | idasanutlin 0.004 | alisertib -0.076 | [2] -0.068 | gefitinib 0.033 | [3] 0.037 | lapatinib 0.057 | pictilisib -0.021

MRPS17 (UniProt Q9Y2R5)
inactive: [1] -0.089 | filanesib 0.038 | zotarolimus 0.047 | idasanutlin -0.254 | alisertib -0.043 | [2] -0.025 | gefitinib 0.039 | [3] -0.016 | lapatinib 0.113 | pictilisib 0.035

NUMB (UniProt P49757)
inactive: [1] -0.051 | filanesib 0.074 | zotarolimus 0.015 | idasanutlin 0 | alisertib -0.064 | [2] 0.04 | gefitinib 0.027 | [3] -0.017 | lapatinib 0.012 | pictilisib 0.076

MRPS24 (UniProt Q96EL2)
inactive: [1] -0.153 | filanesib 0.047 | zotarolimus 0.088 | idasanutlin -0.134 | alisertib -0.104 | [2] 0.096 | gefitinib -0.056 | [3] -0.014 | lapatinib 0.047 | pictilisib -0.174

PAFAH1B3 (UniProt Q15102)
Chain of UniProt Q15102 (Q15102 whole entry, looked up): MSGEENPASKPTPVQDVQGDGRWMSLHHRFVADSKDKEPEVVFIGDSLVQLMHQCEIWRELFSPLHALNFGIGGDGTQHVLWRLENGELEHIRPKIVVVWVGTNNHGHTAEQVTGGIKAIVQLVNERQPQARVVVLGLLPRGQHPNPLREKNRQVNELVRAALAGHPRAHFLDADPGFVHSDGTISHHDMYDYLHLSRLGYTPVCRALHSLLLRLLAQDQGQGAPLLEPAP
inactive: [1] -0.01 | filanesib -0.024 | zotarolimus 0.037 | idasanutlin -0.033 | alisertib -0.044 | [2] 0.03 | gefitinib 0.043 | [3] 0.057 | lapatinib -0.054 | pictilisib 0.079

NDUFA4 (UniProt O00483)
Chain of UniProt O00483 (O00483 whole entry, looked up): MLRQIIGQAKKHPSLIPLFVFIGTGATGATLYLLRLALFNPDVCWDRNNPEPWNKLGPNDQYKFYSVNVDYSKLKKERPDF
inactive: [1] -0.022 | filanesib -0.031 | zotarolimus -0.019 | idasanutlin 0.038 | alisertib -0.024 | [2] -0.044 | gefitinib 0.024 | [3] 0.019 | lapatinib 0.048 | pictilisib -0.025

MSH2 (UniProt P43246)
Chain of UniProt P43246 (P43246 whole entry, looked up): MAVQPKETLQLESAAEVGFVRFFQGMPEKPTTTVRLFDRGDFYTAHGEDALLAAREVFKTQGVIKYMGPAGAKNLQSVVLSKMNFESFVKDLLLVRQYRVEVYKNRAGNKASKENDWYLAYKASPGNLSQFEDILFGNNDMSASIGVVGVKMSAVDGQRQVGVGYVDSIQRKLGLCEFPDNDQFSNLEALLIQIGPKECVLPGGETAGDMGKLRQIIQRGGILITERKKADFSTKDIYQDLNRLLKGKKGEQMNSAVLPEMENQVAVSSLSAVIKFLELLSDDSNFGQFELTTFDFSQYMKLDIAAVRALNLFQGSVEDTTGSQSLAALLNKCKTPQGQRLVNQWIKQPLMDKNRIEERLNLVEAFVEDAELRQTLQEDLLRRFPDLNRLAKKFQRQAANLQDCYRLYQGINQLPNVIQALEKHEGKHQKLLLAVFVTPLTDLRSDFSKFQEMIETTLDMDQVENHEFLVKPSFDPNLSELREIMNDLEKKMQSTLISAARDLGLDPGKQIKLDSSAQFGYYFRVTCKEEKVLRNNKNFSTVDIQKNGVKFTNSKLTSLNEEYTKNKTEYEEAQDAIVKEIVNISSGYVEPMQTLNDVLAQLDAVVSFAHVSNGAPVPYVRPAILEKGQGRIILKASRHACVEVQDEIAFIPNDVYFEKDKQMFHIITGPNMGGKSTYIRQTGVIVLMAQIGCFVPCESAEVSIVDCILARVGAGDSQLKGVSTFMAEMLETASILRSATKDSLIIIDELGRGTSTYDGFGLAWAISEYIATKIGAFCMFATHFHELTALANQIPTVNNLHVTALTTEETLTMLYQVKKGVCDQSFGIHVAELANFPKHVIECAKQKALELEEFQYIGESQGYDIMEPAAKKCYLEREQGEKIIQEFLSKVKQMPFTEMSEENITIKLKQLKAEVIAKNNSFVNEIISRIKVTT
inactive: [1] 0.072 | filanesib 0 | zotarolimus 0.057 | idasanutlin -0.019 | alisertib -0.018 | [2] 0.024 | gefitinib 0.007 | [3] -0.026 | lapatinib -0.021 | pictilisib 0.144

MRPS15 (UniProt P82914)
inactive: [1] 0.041 | filanesib 0.145 | zotarolimus 0.095 | idasanutlin -0.265 | alisertib -0.024 | [2] 0.016 | gefitinib -0.054 | [3] 0.024 | lapatinib 0.08 | pictilisib -0.13
